Assay results: the OligoGym collection

target: RASGRP2; experiment: pooled miR-30 sensor sort-seq; sequence = guide strand; conditions: shRNA
Further: reference of the scale not given here.

Row | Sequence | sensor-assay potency score (higher = more potent)
1 | TCAAACAACAGGGACATCTTGC | -0.201
2 | TCTATGTCGATTAGGCTGCTGT | -0.615
3 | TTCAAGTCAAACTCCGCTGGGA | 0.724
4 | TTTGCTGAGGATCATGAGCTGC | -0.888

target: RASIP1; experiment: as above; conditions: shRNA

Row | Sequence | sensor-assay potency score (higher = more potent)
5 | TTTTCTGAGCGCTCCTTGCCTC | -0.853
6 | AAGAAGACTTGACAGAGGCTGC | 0.0487
7 | TTCCAAGTCATTGCAGAGCTGT | -0.369
8 | TGAATAGAGAGTCTTGGTGAGG | -1.22
9 | TTGGAGAAGAAGAACAAGTAGC | -0.187
10 | TTAGGCTGCTCCATGAAGCCTT | -0.552
11 | TCAACTGATCGAAGTCCCCGGG | 0.0667
12 | TTGACCTCGTTCCATCAGCGAG | -1.71
13 | TAGGTCTCAATCCTGGAGGCAT | -0.489
14 | TGGAGCAGCAGGAAGTAGGGGC | 0.0878
15 | TTGAATAGAGAGTCTTGGTGAG | 0.37
16 | TTGGTCAGCCTCCTTCTCCATT | -1.48

target: RASL10B; experiment: as above; conditions: shRNA

Row | Sequence | sensor-assay potency score (higher = more potent)
17 | TACAAAACTGACAGTGATCAGC | -0.715
18 | AACTCGTTGTACAAGAACTGGC | 0.0656
19 | TCGTAGACCAGGATGTAGGCGT | 0.139
20 | TAGACCAGGATGTAGGCGTGGA | -0.176
21 | TTGACGTACTCAAAGCTGTCAA | 0.000852
22 | ATGTAGGCGTGGACACTCCGGA | -0.908
23 | TAGCCGCACTTCCAGGTCTTGC | -1.97
24 | TAGGTTGTTGTGTCTCTGGGGG | 0.276
25 | TCCACGTAGCCGCACTTCCAGG | -2
26 | TTCTAAATCGGTACAAAACTGA | -0.599
27 | TCGTTGTACAAGAACTGGCGCA | -0.634
28 | TTAATCAGGATAGTCTGAGATC | -1.01

target: RASSF2; experiment: as above; conditions: shRNA

Row | Sequence | sensor-assay potency score (higher = more potent)
29 | TTTAAGTACCGGCATCTCGAAC | -0.976
30 | TTCTGTTTCTCACCACTCGTAT | -0.432
31 | TATGGTTGTAGAAATGGCCGTT | 1.03
32 | TATTTATCTTGTCCACATGGGA | -0.838
33 | TCTGCTGACTTCTACATCCAGC | -0.516
34 | TATCTTGTCCACATGGGACTAG | 0.13
35 | TAACTAAAATCAAAAGTCCTTG | -0.812
36 | TTCCCGATCTTCTTCCTCCTGG | 0.559
37 | TACATGTGAAAGTATCAGGTAG | -0.041
38 | TTCGTTGTCATCCTGCATCTGC | 0.418
39 | TTCTCCATTAGGAACACTTTGG | -1.02
40 | TTTGTGTCTAAATGTTTCCATG | -1.27
